In the library only some 4.1% were active in any assay of this set; here they are far more common.
tim10-1 inh – growth inhibitors of tim10-1 mutant yeast, primary screen, luminescence, uHTS | S. cerevisiae tim10-1 ts strain growth, BacTiter-Glo, 24 h | inhibition, % at 20 µM | actives 2.2% (n = 330,000) | AID 463190, 2010;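 active means inhibition of at least 40%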;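 further: mutant grown at 25 °C; 0% = DMSO wells with yeast and 100% = wells holding no yeast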
TIM10 inh – growth inhibitors of isogenic TIM10 control yeast, primary screen, counter-screen for tim10-1 yeast inhibitor project, luminescence, uHTS; S. cerevisiae TIM10 strain growth, BacTiter-Glo luminescence, 24 h; inhibition, % at 10 µM; actives 1.4% (n = 330,000);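 active means inhibition of 40% or more at the single tested concentration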;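 further: wild-type TIM10 isogenic control strain grown at permissive 25 °C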
tim23-1 inh – growth inhibitors of tim23-1 mutant yeast, primary screen, luminescence, uHTS. actives 1.3% (n = 330,000). AID 463212, 2010. inhibition, % at 20 µM. S. cerevisiae tim23-1 growth, BacTiter-Glo luminescence, 24 h;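 active means growth inhibition of the mutant yeast at or above 50%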;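 further: temperature-sensitive mutant grown at 25 °C; plate controls were DMSO-treated mutant yeast for no effect and medium wells lacking yeast for full effect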
PfHsp90 set2 – growth inhibition of PfHsp90-expressing yeast, primary screen, antimalarial PfHsp90 inhibitor project, S. cerevisiae, BacTiter-Glo luminescence, single point, set 2; inhibition, % at 9.4 µM; AID 504621, 2011; BacTiter-Glo ATP, 48 h; yeast lacking PDR1 and PDR3 efflux regulators; actives 0.32% (n = 310,000);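 active means every replicate shows inhibition above about 80%, whatever the replicate mean, limit read from the data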;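 further: 0% = DMSO neutral controls and 100% = 20 µM radicicol positive controls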
NALP1 yeast inh – NALP1 inflammasome inhibitors in reconstituted yeast, colorimetric, S. cerevisiae, triplicate retest; inhibition, % at 10 µM; AID 2071, 2009; actives 0.61% (n = 280,000); S. cerevisiae NALP1/ASC/caspase-1 growth, X-gal OD620, 72 h; in the data active means inhibition mostly above about 24%, no sharp cut-off; inactive means mostly below about 32%
NALP3 yeast inh – NALP3 inflammasome inhibitors in reconstituted yeast, primary screen, luminescence, uHTS. Yeast reconstituted NLRP3/ASC/caspase-1, beta-gal luminescence, 24 h. inhibition, % at 10 µM. AID 2825, 2010. actives 0.39% (n = 330,000);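 active means inhibition of 50% or more; inactive means inhibition below 50%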;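 further: plate controls were induced DMSO wells for no effect and uninduced yeast grown without galactose for full effect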
tim10-1 conf – growth inhibitors of tim10-1 mutant yeast, confirmation, single concentration, luminescence, S. cerevisiae | actives 56% (n = 7,400) | shares compounds with tim10-1 inh | inhibition, % at 20 µM | S. cerevisiae tim10-1 ts strain growth, BacTiter-Glo, 24 h;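 active means inhibition of yeast growth at or above a set limit in either of two repeat tests at 20 µM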;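 further: tim10-1 mutant grown at permissive 25 °C to find synthetic lethal compounds; 0% = DMSO yeast wells and 100% = medium wells without yeast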
tim10 confirm – growth inhibitors of wild-type TIM10 yeast, confirmation, counter-screen for tim10-1 synthetic lethality project, single concentration, luminescence, S. cerevisiae; actives 63% (n = 4,600); shares compounds with TIM10 inh; S. cerevisiae tim10 strain growth, BacTiter-Glo luminescence, 24 h; inhibition, % at 10 µM;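 active means inhibition of yeast growth at or above a set limit in either of two replicates at 10 µM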;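 further: this counterscreen used the strain with wild-type TIM10; 0% = yeast with DMSO and 100% = medium wells lacking yeast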
An asterisk follows results filed as active; u = inconclusive; x = no result given.

SMILES | tim10-1 inh | TIM10 inh | tim23-1 inh | PfHsp90 set2 | NALP1 yeast inh | NALP3 yeast inh | tim10-1 conf | tim10 confirm
CC1CCc2c(sc(NC(=O)C3=COCCO3)c2C(N)=O)C1 (centres undefined) | 13.3 | 16.1 | 21.5 | -2.0 | x | 9.1 | x | x
COC(=O)COc1ccc2c(=O)c(-c3ccccc3)coc2c1 | 18.3 | 9.0 | 17.4 | -7.9 | 9.5 | 11.2 | x | x
C=CCn1c(=O)/c(=C/c2ccc(O)cc2)s/c1=C(/C#N)c1nnc2n1CCCCC2 | 7.5 | 11.7 | 23.5 | -9.1 | 6.5 | 23.4 | x | x
O=C(c1cc(-c2cccc(Cl)c2)on1)N1CCN(c2ccccc2)CC1 | 2.5 | 32.0 | 20.4 | 13.4 | 8.8 | 10.5 | x | x
COc1ccccc1NC(=O)COC(=O)c1ccc([N+](=O)[O-])s1 | 70.0* | 81.8* | 9.9 | x | 6.4 | 11.7 | 67.6* | 88.7*
O=C(Nc1ccc(Cl)c(Cl)c1)C1=Cc2ccccc2OC1 | 40.4* | 49.6* | 44.1 | 19.6 | 5.3 | -5.1 | 53.0* | 60.2*
CN(C)C=Nc1ncc2c3ccccc3n(CCN(C)C)c2c1C#N | 51.3* | 75.8* | 44.3 | -1.0 | -10.4 | 6.2 | 64.0* | 74.8*
C=CCNc1nc(-c2ccccn2)nnc1-c1ccccc1 | 49.3* | 46.5* | 4.1 | 49.4 | 10.1 | 2.6 | 40.6* | 24.6
CCOC(=O)N/N=C\c1ccc(C)s1 | 12.5 | 8.0 | 5.4 | -0.5 | 12.5 | 19.3 | x | x
O=C(COC(=O)c1ccc([N+](=O)[O-])s1)NCCc1ccccc1 | 50.4* | 46.3* | 49.4 | -8.6 | x | 22.5 | 47.0* | 57.2*
O=C(COC(=O)c1ccc([N+](=O)[O-])s1)NCc1ccc(F)cc1 | 45.1* | 64.4* | 22.6 | -7.6 | 23.7 | 18.3 | 16.8 | -9.4
CCOC(=O)C1=C(COC(=O)CCNS(=O)(=O)c2ccc(NC(C)=O)cc2)NC(=O)NC1C (centres undefined) | 15.4 | -1.1 | 1.6 | -16.2 | x | 7.7 | x | x
O=C(COC(=O)c1ccc([N+](=O)[O-])s1)NC(=O)NCc1ccccc1 | 69.9* | 70.1* | -50.1 | 1.8 | -1.6 | 20.9 | 51.8* | 70.7*
Cc1ccccc1NC(NC(=O)c1cccs1)C(Cl)(Cl)Cl (centres undefined) | 42.5* | 47.2* | 31.1 | 20.2 | 14.5 | -0.7 | 48.9* | 51.4*
CC1CN(S(=O)(=O)c2ccc(C(=O)N(CCCN(C)C)c3nc4cc5c(cc4s3)OCCO5)cc2)CC(C)O1 (centres undefined) | 54.0* | 44.0* | 35.5 | -14.2 | x | 12.3 | 51.8* | 45.2*
COc1ccc(/C=C/C(=O)c2ccc(OC)cc2OC)c(OC)c1 | 2.6 | -3.2 | 17.6 | 5.1 | 3.9 | 11.4 | x | x
CC(C)CCNC(=O)COC(=O)/C=C/c1ccc2ccccc2n1 | 49.4* | 45.1* | 48.3 | -18.1 | -7.2 | 9.2 | 42.0* | 41.0*
O=C(C1CCC1)N1CCc2cc(S(=O)(=O)N3CCN(c4ccccn4)CC3)ccc21 | 69.4* | 55.5* | -11.0 | -0.5 | -6.4 | 19.8 | 69.3* | -24.9
CCCC(=O)NC(c1ccco1)c1cc([N+](=O)[O-])c2cccnc2c1O (centres undefined) | -4.9 | 2.3 | -9.6 | -76.4 | 1.7 | 16.9 | x | x
C=CCc1cccc(/C=N/NC(=O)c2ccc3nc[nH]c3c2)c1O | 44.0* | 7.2 | 0.8 | -10.7 | 6.5 | 16.3 | -2.5 | x
CC(C)NC(=S)N/N=C1\CCCCC1C1CCCCC1 (centres undefined) | 44.0* | 41.8* | 46.5 | x | 4.4 | 14.0 | 31.8* | 29.4
CC(C)[C@H](NC(=O)OC(C)(C)C)c1nnc(S(=O)(=O)Cc2c(F)cccc2Cl)o1 | 61.4* | 71.0* | 36.5 | -42.7 | 9.4 | 7.7 | 63.8* | 63.8*
COc1cc(C(=O)NNC(=O)COc2ccc(Cl)cc2)ccc1OCC(=O)N1CCOCC1 | -8.7 | 6.1 | 13.2 | -4.8 | x | 8.1 | x | x
COc1ccc(OC)c(C2=CC(=O)C[C@H](c3ccc4c(c3)OCO4)C2)c1 | 17.3 | -17.9 | 29.9 | -33.7 | x | 30.9 | x | x
COc1ccc(C2c3cc4c(cc3OC(N3CCOCC3)C2C)OCO4)c(OC)c1 (centres undefined) | x | x | x | -17.5 | x | x | x | x
SMILES | tim10-1 inh | TIM10 inh | tim23-1 inh | PfHsp90 set2 | NALP1 yeast inh | NALP3 yeast inh | tim10-1 conf | tim10 confirm
N=c1sc2ccccc2n1-c1ccccc1 | 12.0 | -9.1 | 0.8 | 14.2 | 9.3 | 9.1 | x | x
Cn1cc(CCCC(=O)NCc2ccc(F)cc2)c2ccccc21 | 15.8 | -12.3 | 8.2 | 2.3 | 3.9 | 29.9 | x | x
O=C(Nc1ccc(Cl)cc1Cl)c1cccc(N2C(=O)C=CC2=O)c1 | 59.2* | 94.9* | 37.0 | 107.4* | x | 5.8 | 96.2* | 99.8*
O=S(=O)(Nc1ccccc1)c1ccc(Oc2ncc(C(F)(F)F)cc2Cl)cc1 | 48.8* | 49.2* | 25.0 | 8.6 | 34.4 | 24.7 | 46.3* | 51.0*
Nn1c(SCC(=O)N2CCOCC2)nnc1-c1cccnc1 | -13.5 | 0.7 | -3.8 | -8.6 | x | 8.0 | x | x
O=[N+]([O-])c1ccc(Sc2ccccc2)nc1 | -1.2 | -5.0 | 17.6 | -11.8 | 21.0 | 10.8 | x | x
CCCCC1CCC(C(=O)N(CCOC)c2c(N)n(CCCC)c(=O)[nH]c2=O)CC1 (centres undefined) | 19.2 | -1.4 | 11.4 | 19.9 | x | 5.9 | x | x
Cc1ccccc1CS(=O)(=O)c1nnc([C@H](CC(C)C)NC(=O)OC(C)(C)C)o1 | 65.4* | 57.2* | 39.0 | u | -1.2 | 17.0 | 48.0* | 49.2*
CC(OC(=O)c1cccnc1Cl)C(=O)Nc1ccc2c(c1)OCO2 (centres undefined) | -15.4 | -5.3 | -10.5 | x | x | -1.2 | x | x
N/C(=N\OC(=O)c1cccnc1)c1ccc(Cl)cc1Cl | 43.8* | 40.6* | 40.7 | -2.2 | 14.0 | 27.5 | 41.0* | 21.1
Cc1ccc(NC2CCCN(C(=O)c3ccnc(Cl)c3)C2)cc1C (centres undefined) | -6.8 | -0.3 | -2.5 | -13.3 | 36.6 | 9.2 | x | x
CC(C)c1ccc(N2C(=O)CC(Sc3nc4ccccc4o3)C2=O)cc1 (centres undefined) | 52.5* | 53.0* | 30.2 | x | 8.5 | 33.2 | 46.3* | 41.0*
N#Cc1nc(COc2ccc(Cl)cc2)oc1N1CCCCCC1 | 9.2 | 26.2 | 22.7 | 16.4 | 9.4 | 12.5 | x | x
CCOc1ccc(NC(=O)CCC(=O)NNC(=O)c2cccc([N+](=O)[O-])c2)cc1 | -8.1 | -5.7 | -2.1 | -1.6 | x | 11.7 | x | x
O=C(Nc1cccc2ccccc12)c1nn(C23CC4CC(CC(C4)C2)C3)cc1[N+](=O)[O-] | 40.5* | 40.6* | 47.5 | 5.4 | 10.1 | 12.4 | 31.9* | 13.7

High-throughput results from PubChem.
